Out of some 290,000 compounds screened, about 3,000 (1%) were called active. Cut-off read from the data, not from the text of the source: active = inhibition mostly above about 36% (no sharp cut-off); inactive = mostly below about 34%. The sample as a whole holds a higher share of actives than the screen did.
Assay: NOD1 signaling inhibitors, primary screen, cell-based, luminescence, uHTS (AID 1578);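 note: HEK-293T reporter cells stimulated with the NOD1 agonist gamma-tri-DAP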
Conditions: NOD1-driven NF-kB luciferase reporter cells, at 4 µM, hits give high values

inhibition, inactive:
COc1cc(NC(=O)CNc2cccc(S(=O)(=O)N3CCCC3)c2)cc(OC)c1 -2.7%
CC(=O)OCC(=O)Nc1cc(S(=O)(=O)N2CCCCCC2)ccc1Cl -22.1%
Cc1ccc2c(Cl)cc(Cl)c(OCC(=O)NC(C)(C)C)c2n1 -11.5%
COc1cc(/C=N/Nc2snc(SC)c2C#N)ccc1O 63.7%
COc1ccc(-n2nnnc2SCC(=O)Nc2nc3c(s2)CCCC3)cc1 43.4%
CCOn1c(-n2nc(C)cc2C)nc2ccccc2c1=O 0.7%
Cc1cccc(NC(=O)NCC2CCN(c3ccc(S(=O)(=O)N4CCOCC4)cc3)CC2)c1 -10.9%
COc1ccc(Cn2cccc(NC(=O)Nc3ccc(F)cc3)c2=O)cc1 37.8%
Cc1nnc(SCC(=O)NC2CC2)s1 -18.8%
N#Cc1c(NC(=O)c2ccccc2)sc2c1CCC2 -29.6%
CC1CCN(C(=O)C2CCN(S(=O)(=O)c3ccc(-n4cnnn4)cc3)CC2)CC1 -10.6%
Cc1ccc(NC(=O)CCCc2nc3ccccc3s2)c(O)c1 -33.8%
COc1ccc(CCNc2oc(COc3ccccc3)nc2C#N)cc1 -56.7%
O=C(N/N=C/c1ccc(OC(=O)c2ccccc2)cc1)c1cccnc1 -4.5%
Cc1nnc(NC(=O)CN2CCN(Cc3ccccc3Cl)CC2)s1 -8.9%
CC(C)c1ccc(C(=O)NCc2ccc(Cl)cc2)cc1 -22.8%
COc1ccc(CCNC(=O)CSc2nc3c(c(=O)n(C)c(=O)n3C)n2C)cc1OC -28.4%
CCOC(=O)c1cnc2ccc(OCC)cc2c1NCCN1CCOCC1 -21.5%
COc1ccc(C(=O)NCCCc2nc3ccccc3n2Cc2ccccc2C)cc1OC -9.4%
O=C(N/N=C/c1ccc(N2CCOCC2)cc1)c1ccccn1 0%
COc1ccc(/C=N/NC(=O)C2C3CCCCC32)cc1OC (stereo not drawn) -9.5%
CN(C)S(=O)(=O)c1cccc(NC(=O)c2cc3ccccc3o2)c1 -40.6%
Cc1ccc(NC(=O)C2CCN(S(=O)(=O)c3ccc4c(c3)NC(=O)C(C)S4)CC2)cc1C (stereo not drawn) 6.5%
CCn1c(SCC(=O)N/N=C/c2ccccc2OCC(=O)O)nnc1-c1ccc(C)cc1 2.1%
O=C1/C(=C\c2cccc(O)c2O)SC(=S)N1Cc1ccccc1 -20.4%
O=C(CCN1C(=O)c2ccccc2C1=O)OCN1C(=O)c2ccccc2C1=O 11.2%
COc1cc(OC)cc(C(=O)Nc2ccc(S(=O)(=O)N3CCOCC3)cc2)c1 -9.3%
CCOC(=O)Cc1cc(=O)n2[nH]cc(-c3cccc(Br)c3)c2n1 27.2%
Cc1sc(NC(=O)c2ccccc2)c(C(=O)c2ccccc2)c1C 14.5%
COc1ccc(C(=O)N/C(N)=N/c2nc3ccccc3o2)cc1 -46.2%
CCCCn1c(NC(C)=O)c(C#N)c2nc3ccccc3nc21 22.5%
O=C1CCC(=O)N1CC1CC2CCC1C2 (stereo not drawn) 0.2%
COc1cccc(/C=N/Nc2ncnc(N)c2[N+](=O)[O-])c1OC 53.3%
O=C(Nc1cccc2[nH]ncc12)c1ccc(F)cc1 -0.2%
Fc1ccc(Nc2nnc(C(F)(F)F)s2)cc1 3.4%
CC(C(=O)O/N=C(\N)c1ccccn1)c1ccc([N+](=O)[O-])cc1 (stereo not drawn) -16.2%
N/C(=N\OC(=O)c1ccccc1)c1ccccn1 18.4%
COc1cc(CN2CCCCCC2)cc(OC)c1OC -23%
CCc1nnc(NC(=O)CC23CC4CC(CC(Br)(C4)C2)C3)s1 -2.7%
COC(=O)c1c(NC(=O)COC(=O)CNC(=O)c2ccco2)sc(C)c1C -14.8%
Cc1cc(C(=O)CC#N)c(C)n1-c1c(C)n(C)n(-c2ccccc2)c1=O -19.8%
CC1Cc2ccccc2N1C(=O)CSc1nnc2c(n1)[nH]c1ccccc12 (stereo not drawn) -0.9%
COCCn1c(SCC(=O)Nc2ccc(S(N)(=O)=O)cc2)nc2ccccc21 -3.5%
COc1ccc(S(=O)(=O)NC(N)=NCCc2ccc(OC)c(OC)c2)cc1C -11.6%
CCCC(=O)C1=C(O)C(C(=O)OC)C(C)(C)CC1=Nc1ccc(OC)cc1 (stereo not drawn) -37.1%
COc1ccc(CCNC(=O)C(C)OC(=O)c2ccco2)cc1OC (stereo not drawn) -19.4%
Cc1ccc(Cn2nc(C)c(NC(=O)CCCn3nc([N+](=O)[O-])c(Cl)c3C)c2C)cc1 -25.5%
CCOC(=O)c1c(C)nc2sc(C(N)=O)c(N)c2c1-c1ccccc1 31%
COc1ccccc1/C=C(/C(=O)OCC(N)=O)c1ccccc1 0.8%
CCCCc1nc(NCCO)c(C#N)c2c1CCCC2 -8.5%
COC(=O)c1ccc2c(c1)C(C)(C)C(/C=C/c1ccc(OC)c(OC)c1OC)=[N+]2C -8.7%
CC(=O)N1c2ccccc2C(C)(c2ccccc2)CC1(C)C (stereo not drawn) 0.7%
COc1cc(CN2CCCC(N3CCN(c4ccc(F)cc4)CC3)C2)ccc1F (stereo not drawn) 61.4%
CCOc1ccc(C(=O)NCc2ccncc2)cc1 -14.8%
Nc1cccc2nc3ccccc3cc12 -65%
COc1ccc(C(=O)Nn2c(SCC(=O)NC3CCCC3)nc3ccccc3c2=O)cc1 12.9%
COc1ccc(C2C(C#N)=C(N)Oc3n[nH]c(C)c32)cc1Cn1nc(C)c([N+](=O)[O-])c1C (stereo not drawn) -12.1%
COc1cc(CNCc2cc(OC)ccc2OC)cc(OC)c1 -5.3%
CCOc1ccc(NC(=O)Nc2ccc(NC(C)=O)cc2)cc1 -22.3%
O=C(Oc1ccccc1C(=O)Nc1ccccc1)c1ccc(Br)c([N+](=O)[O-])c1 -30.7%
CCC(=O)NNC(=O)CCC(=O)Nc1ccc(C)cc1C -21.4%
O=C1CCc2cc(S(=O)(=O)N3CCC(C(=O)NCc4ccccn4)CC3)ccc2N1 -15.8%
CCOc1ccc(NC(=O)C2CCCN(S(=O)(=O)c3cnc[nH]3)C2)cc1 (stereo not drawn) -9.3%
Oc1c(Br)cc(/C=N/n2c(-c3ccccc3)n[nH]c2=S)c(O)c1Br 28.5%
COc1cc(S(=O)(=O)NCc2ccncc2)c(OC)cc1C -15.2%
COc1ccc(C(=O)Nn2c(SCC(=O)NCc3ccco3)nc3ccccc3c2=O)cc1 -0.3%
COCCCNC(=O)c1ccc2c(c1)OCO2 -16.8%
COc1cccc(/C=N/c2oc(-c3ccccc3)cc2C#N)c1O -11%
Oc1c(Br)cc(Br)cc1C=NCc1ccccc1 -5.4%
CC(C)Cc1ccc(CN2CCC(n3nccc3NC(=O)C3CCCC3)CC2)cc1 -7.7%
Cc1cc(OCC(=O)Nc2ccncc2)ccc1Cl 27.1%
COc1ccc(-c2cc(-c3ccccc3)nc(Cl)n2)cc1OC 12%
Cc1nccn1CC(=O)N/N=C/c1cc(Br)cs1 -0.6%
Cn1c(N)c(C(=O)Nc2c(Cl)cccc2Cl)sc1=S -11.3%
Cc1c(C(=O)NCCN(C)C)oc2ccc(S(=O)(=O)N3CCC4(CC3)OCCO4)cc12 -12.2%
COc1ccc(OCC(=O)NCCCn2ccnc2)cc1 9.1%

inhibition, active:
COc1ccc(N=CC2=C(O)c3ccccc3C2=O)c(OC)c1 72%
O=[N+]([O-])c1ccc2ncnc(Nc3ccc4c(c3)OCCO4)c2c1 65.2%
CC(C)N1C/C(=C/c2ccsc2)C(=O)/C(=C/c2ccsc2)C1 80.5%
CCOC(=O)c1ccc(NC(=O)Cn2cnc3cc(C)c(C)cc32)cc1 33%
COc1ccccc1N/C(N)=N/c1nc(CSc2ccc(C)cc2)cc(=O)[nH]1 53%
CC(C)(Cc1ccc(O)cc1)NC(=O)SCc1ccccc1 72.6%
CCOc1ccccc1NC(=S)NC(=O)C1CC1 65.9%
CC(C)=NOc1cc(NC(=O)CCl)cc([N+](=O)[O-])c1 89.5%
CCC(=O)NC(=S)Nc1cccc(Cl)c1N1CCCC1 55.9%
O=C(NCc1cn2ccccc2n1)c1ccco1 54%
Oc1[nH]c(=S)sc1/C=C1\C(c2ccccc2)=Nc2ccccc21 72.5%
Oc1ccc(-c2nc3c4c(ncn3n2)-c2ccccc2CC42CCCC2)cc1 99.8%
CC(C)(C)c1ccc(CN2C3=NCCCN3c3ccccc32)cc1 112%
CCN(CC)c1ccc(/C=N/Nc2nc3ccccc3[nH]2)cc1 105%
Cc1nc2ccccn2c1C(=O)/C=C/c1cccc([N+](=O)[O-])c1 101%
CCCCN1C=CC(=C2C(=O)c3ccccc3C2=O)C=C1 95.3%
COc1cccc(=O)c2c(C)n(-c3ccc(C(=O)O)cc3)c(C)c12 58.9%
